# Values joined by “and” are separate entries in the source; they are usually repeats but may differ in a detail not shown here. Equal values may be shown once. ± gives the standard deviation of the averaged measurements.
# System: HCC1569
# Assay: cell number relative to DMSO (% of DMSO); higher = more cells (less growth inhibition / toxicity)
# Details: concentration: 10 µM; 24 h
# Procedure, shortened: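 Compounds were applied at 10 µM for 24 h at 37 °C, in triplicate, to HCC1569 and TDF cells. The cells were then fixed and stained for H1.0, and nuclei were counterstained with DAPI. Nuclear H1.0 intensity or cell number is reported relative to the plate control as a percent, taking the median of replicates. Smoothing for positional effects was applied to HCC1569 values only.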
# 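Also: TDF denotes transformed human dermal fibroblasts of mesenchymal origin.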
row,SMILES,cell number
1,CC1OC(Oc2c(-c3ccc(O)c(O)c3)oc3cc(O)cc(O)c3c2=O)C(O)C(O)C1O (stereo not drawn) [Quercitrin],97.5
2,CCOC(=O)C1OC1C(=O)NC(CC(C)C)C(=O)NCCC(C)C (stereo not drawn),100
3,CC(C)C(CO)Nc1nc(Nc2cccc(Cl)c2)c2ncn(C(C)C)c2n1 (stereo not drawn),65.5
4,CC1CC2C(C(O)CC3(C)C2CCC3(O)C(=O)CO)C2(C)C=CC(=O)C=C12 (stereo not drawn) [Methylprednisolone],99.4
5,CC(C)c1cccc(O)c(=O)c1 [Hinokitiol],83.8
6,CC(C)C(CO)Nc1nc(Nc2cccc(Cl)c2)c2ncn(C(C)C)c2n1 (stereo not drawn) [Purvalanol A],68.8 ± 4.3
7,COC(C)(C)CCCC(C)CC=CC(C)=CC(=O)O (stereo not drawn) [Methoprene acid],104
8,Nc1ccc(N2C(=O)c3ccccc3C2=O)c(Cl)c1 [N-(4-Amino-2-chlorophenyl)phthalimide],103
9,CC(C)[N+]1(C)C2CCC1CC(OC(=O)C(CO)c1ccccc1)C2.[Br-] (stereo not drawn) [Ipratropium.Br],102
10,O=C1Nc2cc(Br)ccc2C1=C1N=c2ccccc2=C1NO [GSK-3 Inhibitor IX],56.3
11,C=C1C(=CC=C2CCCC3(C)C2CCC3C(C)C=CC(O)C2CC2)CC(O)CC1O (stereo not drawn) [Calcipotriene],97.8
12,COc1cc(C2Oc3cc(C4Oc5cc(O)cc(O)c5C(=O)C4O)ccc3OC2CO)ccc1O (stereo not drawn) [Silybine],100
13,CN(C)CCC=C1c2ccccc2COc2ccc(CC(=O)O)cc21 [Olopatadine],102
14,Cc1cc(Cc2cc(C)cc(C(C)(C)C)c2O)c(O)c(C(C)(C)C)c1,99.9 and 104
15,O=S(=O)(O)C1CCNCC1 [Piperidine-4-sulphonic acid],92.6
16,CC1CCc2c(N3CCC(O)CC3)c(F)cc3c(=O)c(C(=O)O)cn1c23 (stereo not drawn) [Nadifloxacin],107
17,O=c1c(-c2ccc(F)cc2)c(-c2ccncc2)[nH]n1-c1ccc(Cl)cc1 [p38 MAP Kinase Inhibitor],102

row,SMILES,cell number
1,CCC1(c2ccccc2)NC(=O)N(C)C1=O (stereo not drawn) [Mephenytoin],100
2,C[N+](C)(CCCCCC[N+](C)(C)CCCN1C(=O)c2cccc3cccc(c23)C1=O)CCCN1C(=O)c2cccc3cccc(c23)C1=O.[Br-].[Br-],100
3,COc1cc(O)c(C(=O)C=Cc2ccccc2)c(OC)c1 [Flavokawain B],75.4
4,CC(C(=O)O)c1ccc(CC2CCCC2=O)cc1 (stereo not drawn) [loxoprofen],103
5,CCCCCC=CCC=CCC=CCC=CCCCC(=O)OC(CO)COC(=O)CCCCCCCCCCCCCCCCC (stereo not drawn) [1-Stearoyl-2-arachidonoyl-glycerol],100
6,Cl.O=C(c1ccc(OCCN2CCCCC2)cc1)c1c(-c2ccc(O)cc2)sc2cc(O)ccc12 [Raloxifene hydrochloride],90.1
7,"COC(=O)C1C2CC3c4[nH]c5cc(OC)ccc5c4CCN3CC2CC(OC(=O)c2cc(OC)c(OC)c(OC)c2)C1OC (single isomer, unassigned; (-)) [(-)-Isoreserpine]",98.9
8,O=C(O)CCCC=CCC1C(O)CC(F)C1C=CC(O)C1Cc2ccccc2C1 (stereo not drawn),103
9,CC(C)=CCCC(C)=CCCC(C)=CCCC(C)=CCCC(C)=CCCC(C)=CCCC(C)=CCCC(C)=CCCC(C)=CCO [Solanesol],104
10,CCC(C(=O)C(C)C(O)C(C)CCc1ccc(C)c(O)c1C(=O)[O-])C1OC(CC)(C2CCC(O)(CC)C(C)O2)CC1C.[Na+] (stereo not drawn) [Lasalocid A],79.3
11,CC1(COc2ccc(CC3SC(=O)NC3=O)cc2)CCCCC1 (stereo not drawn) [Ciglitizone],102
12,CS(=O)(=O)CCNCc1nc(-c2ccc3ncnc(Nc4ccc(OCc5cccc(F)c5)c(Cl)c4)c3c2)cs1.Cl.Cl,88.4
13,Cl.c1ccc2nc(C3=NCCN3)ccc2c1 [BU224 hydrochloride],101
14,Cn1cc(C=C2C(=O)Nc3ccc(S(N)(=O)=O)cc32)c2ccccc21 [Syk Inhibitor],84.1
15,CC(=O)O.NC(=NCCCC(N)C(=O)O)NO [NG-Hydroxy-L-arginine acetate],97.8
16,CCOC(=O)Nc1ccc(NCc2ccc(F)cc2)nc1N.O=C(O)C=CC(=O)O [Flupirtine maleate],97.3

# Source: the supplement of paper PMC7156485
